Most compounds without a hit are left out; they make up all but 2.7% or so of the library.
PAFAH2 inh – PAFAH2 enzyme inhibitors, primary screen, biochemical, fluorescence polarization, human; Platelet-activating factor acetylhydrolase 2, cytoplasmic (Homo sapiens), Q99487; recombinant PAFAH2, FP-rhodamine activity probe; inhibition, % at 3.39 µM; 340,000 compounds, 0.99% hits; AID 492956, 2010;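 active means inhibition above the mean over all tested compounds plus 3 SD, cut at about 30% in these data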;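 further: inhibitors block probe labeling of enzyme so polarization drops; 0% = enzyme with DMSO and 100% = wells lacking PAFAH2 protein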
PAFAH1B3 inh – PAFAH1B3 enzyme inhibitors, primary screen, biochemical, fluorescence polarization, human | Platelet-activating factor acetylhydrolase IB subunit alpha1 (Homo sapiens), Q15102 | recombinant PAFAH1B3, FP-rhodamine probe | inhibition, % at 3.39 µM | 340,000 compounds, 0.28% hits;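 active means inhibition above the screen-wide average of all tested compounds plus 3 SD, cut at about 25% in these data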;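 further: 0% = enzyme with DMSO only and 100% = wells lacking PAFAH1B3 protein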
Target sequence (Q15102 whole entry, looked up): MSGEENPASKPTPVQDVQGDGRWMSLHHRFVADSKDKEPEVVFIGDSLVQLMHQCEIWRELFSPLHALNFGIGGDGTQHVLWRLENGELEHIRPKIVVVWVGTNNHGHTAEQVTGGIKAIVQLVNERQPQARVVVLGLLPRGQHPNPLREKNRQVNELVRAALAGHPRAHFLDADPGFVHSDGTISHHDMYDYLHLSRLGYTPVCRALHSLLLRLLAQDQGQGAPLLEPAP
pPAFAH inh – pPAFAH enzyme inhibitors, primary screen, biochemical, fluorescence polarization, human; Platelet-activating factor acetylhydrolase (Homo sapiens), Q13093; recombinant pPAFAH, FP-rhodamine probe fluorescence polarization; inhibition, % at 3.39 µM; 330,000 compounds, 1.5% hits; AID 463082, 2010;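 active means inhibition above the mean inhibition across the screen plus 3 SD, cut at about 25% in these data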;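 further: inhibitors block binding of the rhodamine activity-based probe so polarization drops; 0% = enzyme with DMSO and 100% = wells lacking pPAFAH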
PAFAH1B2 inh – PAFAH1B2 enzyme inhibitors, primary screen, biochemical, fluorescence polarization, human | recombinant PAFAH1B2, FP-rhodamine activity probe | inhibition, % at 3.39 µM | 340,000 compounds, 1.2% hits | AID 492953, 2010;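 active means inhibition above the mean of all tested compounds plus 3 SD, cut at about 24% in these data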;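 further: 0% = enzyme with DMSO and 100% = wells lacking PAFAH1B2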
Target sequence (P68402 whole entry, looked up): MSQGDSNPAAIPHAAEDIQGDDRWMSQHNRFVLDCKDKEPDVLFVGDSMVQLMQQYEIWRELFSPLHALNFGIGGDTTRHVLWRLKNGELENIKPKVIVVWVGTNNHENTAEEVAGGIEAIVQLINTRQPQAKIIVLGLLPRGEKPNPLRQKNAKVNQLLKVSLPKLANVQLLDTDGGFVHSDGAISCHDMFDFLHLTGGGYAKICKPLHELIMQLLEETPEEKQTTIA
TCR CD3 inh – inhibitors of human TCR-CD3 interaction, primary screen, biochemical, fluorescence, TAMRA-labeled TCR probe. inhibition, % at 9.4 µM. 360,000 compounds, 0.37% hits. AID 651800, 2012; in the data active means inhibition above about 19%;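 further: recombinant mutant TCR 2C K166C tagged with TAMRA read by polarization; 0% = receptor in buffer alone and 100% = receptor with positive control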
pPAFAH FP conf – pPAFAH (PLA2G7) enzyme inhibitors, confirmation, biochemical, fluorescence polarization, human; shares compounds with pPAFAH inh; recombinant pPAFAH, FP-Rh probe fluorescence polarization; inhibition, % at 3.39 µM; 2,300 compounds, 72% hits;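 active means mean inhibition of the triplicate above the hit cutoff set for the earlier primary screen, cut at about 25% in these data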;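 further: 0% = enzyme with DMSO and 100% = wells lacking pPAFAH enzyme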
The depositor's hits bear a star.

CCNc1ccc(Br)cc(C(=O)/C=C/c2c(Cl)cccc2Cl)c1=O was read as PAFAH2 inh 36*, PAFAH1B3 inh 6, pPAFAH inh 44*, PAFAH1B2 inh 1 and pPAFAH FP conf 28*.
O=C(N/N=C/c1cccc(F)c1)c1cc(-c2ccco2)nc2ccccc12 was read as PAFAH2 inh 8, PAFAH1B3 inh 9, pPAFAH inh 39*, PAFAH1B2 inh 2, TCR CD3 inh 13 and pPAFAH FP conf 21.
`CCCCN(Cc1cc2cc(OC)ccc2[nH]c1=O)S(=O)(=O)c1ccc(C)cc1` gave PAFAH2 inh 1, PAFAH1B3 inh 7, pPAFAH inh 6, PAFAH1B2 inh 10 and TCR CD3 inh 2.
For Brc1ccc2c(c1)OCCOCCOc1cc(Br)ccc1OCCOCCOCCO2 the results were PAFAH2 inh 2, PAFAH1B3 inh 5, pPAFAH inh 68*, PAFAH1B2 inh 6 and pPAFAH FP conf 60*.
CCSc1nnc(NC(=O)CSc2ncccn2)s1 was read as PAFAH2 inh 5, PAFAH1B3 inh 14, pPAFAH inh 5, PAFAH1B2 inh 2 and TCR CD3 inh -3.
For c1cc2c3c(cccc3c1)-c1cnccc1-2 the results were PAFAH2 inh 11, PAFAH1B3 inh 13, PAFAH1B2 inh 6 and TCR CD3 inh 2.
`CCC(C)n1c(C)cc(=O)n1C(C)CC` (stereo unspecified) gave PAFAH2 inh 6, PAFAH1B3 inh 11, PAFAH1B2 inh 3 and TCR CD3 inh 0.
For O=C(NCCC(=O)N(CCc1ccccc1)Cc1ccccc1)c1ccccc1Cl the results were PAFAH2 inh 5, PAFAH1B3 inh 4, pPAFAH inh 46*, PAFAH1B2 inh -2, TCR CD3 inh -2 and pPAFAH FP conf 1.
For CN(c1ccc(OCC(=O)NC2CCC(O)CC2)cc1)S(=O)(=O)c1ccc(Cl)cc1 (stereo unspecified) the results were PAFAH2 inh -4, PAFAH1B3 inh 10, pPAFAH inh 37*, PAFAH1B2 inh 5, TCR CD3 inh 3 and pPAFAH FP conf -2.
CCOc1cccc(=O)c2c(C)n(-c3ccc(C(=O)O)cc3)c(C)c12 was read as PAFAH2 inh 8, PAFAH1B3 inh 6, pPAFAH inh 38*, PAFAH1B2 inh 3, TCR CD3 inh 13 and pPAFAH FP conf 21.
For Cc1cccc(NC(=O)COC(=O)CN2C(=O)C3CCCCC3C2=O)c1C (stereo unspecified) the results were TCR CD3 inh -4.
CC(/C=N/NC(=O)Cc1cc(=O)[nH][nH]1)=C\c1ccccc1 was read as PAFAH2 inh -4, PAFAH1B3 inh 1, pPAFAH inh 54*, PAFAH1B2 inh 9, TCR CD3 inh -4 and pPAFAH FP conf 3.
Screening CNc1ccc(Br)cc(C(=O)/C=C/c2cccc(OC)c2)c1=O returned PAFAH2 inh 27, PAFAH1B3 inh 11, pPAFAH inh 36*, PAFAH1B2 inh -3, TCR CD3 inh 10 and pPAFAH FP conf 24.
`O=[N+]([O-])c1cc(-c2ccc(/C=N/c3nc4ccccn4c3-c3ccco3)o2)ccc1Cl` gave PAFAH2 inh 19, PAFAH1B3 inh 13, pPAFAH inh 35*, PAFAH1B2 inh 7, TCR CD3 inh 4 and pPAFAH FP conf 14.
Screening CCNc1ccc(Br)cc(C(=O)/C=C/c2ccc(Cl)cc2)c1=O returned PAFAH2 inh 28, PAFAH1B3 inh 11, pPAFAH inh 53*, PAFAH1B2 inh 7 and pPAFAH FP conf 27*.
For O=C(COC(=O)c1ccc(N2CCOCC2)c([N+](=O)[O-])c1)Nc1ccc2c(c1)OCO2 the results were PAFAH2 inh -7, PAFAH1B3 inh 8, pPAFAH inh 21, PAFAH1B2 inh 6 and TCR CD3 inh 6.
Screening O=C(NCc1ccccc1)[C@H]1CCCN1C(=O)[C@H]1CCCN1C(=O)c1cccc(Cl)c1 returned TCR CD3 inh 5.
